From PubChem BioAssay AID382 (SGCOxCompounds, 2006) come the findings set out here.

This test addresses Dual specificity protein kinase CLK1 (Homo sapiens) (UniProt P49759). As to the kind of experiment: CLK1 binders by thermal stabilization, biophysical, recombinant human kinase, DSF (AID 382). The conditions noted are these: buffer 10 mM HEPES, stronger effect = higher value.
[1] abbreviates: measured here: replicate experiment 2, at 10 µM, run 2, protein 2 µM, NaCl 150 mM.

Activity calls are given as the source filed them. The rule behind the calls is not given here.

Chain of Dual specificity protein kinase CLK1 (Homo sapiens) (P49759 whole entry, looked up): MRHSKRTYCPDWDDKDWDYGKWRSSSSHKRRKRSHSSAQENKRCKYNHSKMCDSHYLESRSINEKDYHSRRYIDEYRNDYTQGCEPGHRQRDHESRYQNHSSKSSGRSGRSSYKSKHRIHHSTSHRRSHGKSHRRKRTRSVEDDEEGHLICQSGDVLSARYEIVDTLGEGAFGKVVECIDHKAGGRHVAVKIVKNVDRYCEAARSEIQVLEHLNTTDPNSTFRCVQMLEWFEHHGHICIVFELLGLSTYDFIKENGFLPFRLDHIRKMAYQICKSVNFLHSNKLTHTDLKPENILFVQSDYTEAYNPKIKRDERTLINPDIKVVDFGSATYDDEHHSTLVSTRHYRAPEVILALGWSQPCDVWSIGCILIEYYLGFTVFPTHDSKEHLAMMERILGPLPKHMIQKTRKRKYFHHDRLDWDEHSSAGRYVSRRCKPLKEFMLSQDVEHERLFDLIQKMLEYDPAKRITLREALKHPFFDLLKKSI

As for `N#C/C(=C1\Nc2ccccc2S1)c1ccnc(NCCc2cccnc2)n1`, under “at 10 µM, protein 2 µM, pH 7.5, NaCl 150 mM, with 50 µM L-Arg/L-Glu (1:1)”, the Tm shift is 5.9 Celsius (active).
For `Cc1c2ccncc2c(C)c2c1[nH]c1ccccc12`, the Tm shift (at 10 µM, protein 2 µM, pH 7.5, NaCl 150 mM, with 50 mM Arg/Glu) is 3.3 Celsius (active).
For the compound `COc1ccc2c(c1)/C(=C/c1cnc[nH]1)C(=O)N2`, the Tm shift under setting [1] was 3.4 Celsius.
Still for that read-out and setting: to `CCn1cnc2c(Nc3cccc(Cl)c3)nc(N[C@@H]3CCCC[C@@H]3N)nc21` belongs 4.5 Celsius.
